# Measured values: PubChem BioAssay (Tox21)
# Where “and” joins values, the source holds several entries; their conditions need not be identical. Equal values may be shown once. A structure can be active in one record and inactive in another. Calls of active or inactive are those of the source. Where a call stands in place of a potency, no number is given. Calls come from the whole dose curve.
# Biological target: Thyrotropin-releasing hormone receptor (Homo sapiens) (UniProt P34981)
# Assay: qHTS assay to identify small molecule agonists of the thyrotropin-releasing hormone receptor (TRHR) signaling pathway (AID 1346891)
# Conditions: TRHR-HEK293 calcium fluorescence, agonist mode; series mostly up to 57.6 µM
# Excerpt: National Center for Advancing Translational Sciences [NCATS] NIH Chemical Genomics Center [NCGC] U.S. Environmental Protection Agency [EPA] National Institutes of Environmental Health Sciences [NIEHS] National Toxicology Program [NTP] Assay overview: Thyrotropin-releasing hormone (TRH) receptor (TRHR) is a G-protein-coupled receptor which binds the tripeptide thyrotropin releasing hormone. TRHR is found in the brain and, when bound by TRH, acts (through phospholipase C) to increase intracellular inositol trisphosphate. It plays a crucial role in the anterior pituitary where it controls the synthesis and secretion of thyroid stimulating hormone and prolactin. The TRHR-Hek293 assay is a cell-based assay, and it has the potential to screen G protein-coupled receptors. A compound/drug can either activate (agonist) or suppress (antagonist) GPCRs that can be monitored by levels of intracellular calcium. Using this assay, the Tox21 10K compound library was screened to identify potential TRHR agonists.
# Assay Protocol Summary: The TRHR-Hek293 cells were dispensed at 1500cells/4uL/well in 1536-well black-clear bottom plates using a Multidrop dispenser. After the assay plates were incubated at a 37 C/5% CO2 incubator for 18 hours, 4 uL of Dye-Loading Solution was added to each well. The plates were incubated at 37 C for 2 hours. For agonist mode, 23 nL of compounds dissolved in DMSO, positive controls or DMSO only was transferred to the assay plate by a pin tool. The fluorescence intensity in the plates was measured using FDSS 7000EX kinetic plate reader for 3 min at 1 sec intervals. Each test compound was measured at 15 concentrations and in triplicates.
# Potency is the fitted concentration of half-maximal effect.
# Thyrotropin-releasing hormone receptor (Homo sapiens), sequence (P34981 whole entry, looked up): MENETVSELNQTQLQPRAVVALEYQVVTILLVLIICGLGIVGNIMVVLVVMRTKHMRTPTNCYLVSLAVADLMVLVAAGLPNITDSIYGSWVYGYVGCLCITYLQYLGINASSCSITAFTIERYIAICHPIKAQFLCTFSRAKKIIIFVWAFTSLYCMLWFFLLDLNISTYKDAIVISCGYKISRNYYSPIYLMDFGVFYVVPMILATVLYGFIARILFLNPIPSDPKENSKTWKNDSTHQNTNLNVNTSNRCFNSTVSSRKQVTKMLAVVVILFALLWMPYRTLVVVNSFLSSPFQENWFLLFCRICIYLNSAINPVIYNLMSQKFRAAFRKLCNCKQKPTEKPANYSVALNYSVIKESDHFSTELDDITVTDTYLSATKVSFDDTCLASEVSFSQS
row,SMILES,Potency
1,c1ccc2c(c1)ccc1ncccc12,inactive
2,Nc1ccc(N)c(Cl)c1,inactive and 4.9 µM (active)
3,C1CN(SSN2CCOCC2)CCO1,inactive
4,c1ccc2c(c1)[nH]c1ccccc12,inactive
5,C[C@]12CC[C@@H]3c4ccc(O)cc4CC[C@H]3[C@@H]1CC[C@H]2O,inactive
6,Cc1cccc(Nc2ccccc2C(=O)O)c1C,inactive
7,Cc1ccc(N)c([N+](=O)[O-])c1,inactive
8,c1ccc2c(c1)ccc1cc3c(ccc4ccccc43)cc12,inactive
9,C=C[C@H]1CN2CC[C@H]1C[C@@H]2[C@@H](O)c1ccnc2ccc(OC)cc12,inactive
10,CC/C(=C(/CC)c1ccc(O)cc1)c1ccc(O)cc1,inactive
11,C=CCNCC=C,inactive
12,C[C@]12CC[C@@H]3c4ccc(O)cc4CC[C@H]3[C@@H]1CC[C@@H]2O,inactive
13,O=C(O)c1ccc(O)cc1,inactive
14,CCC(Cc1c(I)cc(I)c(N)c1I)C(=O)O (stereo not given),inactive
15,CC(=O)O[C@]1(C(C)=O)CC[C@H]2[C@@H]3C=C(Cl)C4=CC(=O)CC[C@]4(C)[C@H]3CC[C@@]21C,inactive
16,CC(=O)Oc1ccc(C(c2ccc(OC(C)=O)cc2)c2ccccn2)cc1,inactive
17,COC(=O)C(C)Oc1ccc(Oc2ncc(C(F)(F)F)cc2Cl)cc1 (stereo not given),inactive
18,CC(C)[N+](C)(CCOC(=O)C1c2ccccc2Oc2ccccc21)C(C)C,inactive
19,COCCOCCOCCO,inactive
20,O=[Se](O)O,inactive

row,SMILES,Potency
1,Cc1ccc2c(c1)C(=O)OC2=O,inactive
2,OC[C@H]1O[C@@H]2O[C@H]3[C@H](O)[C@@H](O)[C@@H](O[C@H]4[C@H](O)[C@@H](O)[C@@H](O[C@H]5[C@H](O)[C@@H](O)[C@@H](O[C@H]6[C@H](O)[C@@H](O)[C@@H](O[C@H]7[C@H](O)[C@@H](O)[C@@H](O[C@H]1[C@H](O)[C@H]2O)O[C@@H]7CO)O[C@@H]6CO)O[C@@H]5CO)O[C@@H]4CO)O[C@@H]3CO,inactive
3,O=C1OC2(c3ccccc31)c1cc(I)c(O)c(I)c1Oc1c2cc(I)c(O)c1I,19.7 µM (active) [middle of 4 runs]
4,O=C(O)COCCN1CCN(C(c2ccccc2)c2ccc(Cl)cc2)CC1 (stereo not given),inactive
5,c1ccc2ncccc2c1,inactive
6,Cc1ccc(C(C)(C)C)c(O)c1,inactive
7,Cc1ccc([N+](=O)[O-])c(C)c1,inactive
8,Oc1ccc(C(c2ccc(O)cc2)C(Cl)(Cl)Cl)cc1,inactive
9,Oc1c(Cl)ccc(Cl)c1Cl,inactive
10,C=CCCCCCCCCCC,inactive
11,Clc1ccc(Sc2cc(Cl)c(Cl)cc2Cl)cc1,inactive
12,NCCOCCO,inactive
13,IC(I)I,inactive
14,CC(=O)Oc1c(C)c(C)c2c(c1C)CC[C@@](C)(CCC[C@H](C)CCC[C@H](C)CCCC(C)C)O2,inactive
15,COc1cc([C@H]2Oc3cc([C@H]4Oc5cc(O)cc(O)c5C(=O)[C@@H]4O)ccc3O[C@@H]2CO)ccc1O,inactive
16,Brc1nc2ccccc2s1,inactive
17,Cc1ccc(C(C)(C)C)cc1,inactive
18,[O-]/[N+](=N\O)c1ccccc1,inactive
19,CC(C)=CCO,inactive
20,C=CN1CCCC1=O,inactive
